Reference: the supplement of paper PMC6555819

Key:
Assay in all cases: PBM binding z-score (relative to random genomic background probes); higher = stronger binding; sequences stand for … in GC…GCGATTGACAGCGTAGAATGAAGG
[1] = tested on: PPARg:RXRa DBDmut IVT, anti-RXR (DBD mutation: RXRa K156A/R161A, NR concentration 270 nM, RXRa partner concentration 90 nM)
Procedure, shortened: (§1)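 Regression normalization was applied to scanned fluorescence from custom Agilent 4×180K protein-binding microarrays. Before scanning, arrays were incubated 1 h with ligand-free nuclear receptor dimers, and binding was detected with antibodies against each partner (one per run). Binding z-scores use the random background probes as reference.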

[2] = tested on: PPARg:RXRa IVT, anti-PPARg (NR concentration 270 nM, RXRa partner concentration 90 nM)
Procedure, shortened: as §1

[3] = tested on: PPARg DBDmut:RXRa IVT, anti-PPARg (DBD mutation: PPARg1 K132A/R137A, NR concentration 270 nM, RXRa partner concentration 90 nM)
Procedure, shortened: as §1

[4] = tested on: PPARg DBDmut IVT, anti-PPARg (DBD mutation: PPARg1 K132A/R137A, NR concentration 270 nM)
Procedure, shortened: as §1

[5] = tested on: PPARg homodimer (NR concentration 180 nM)
Procedure, shortened: as §1

[6] = tested on: PXR:RXRa (NR concentration 270 nM, RXRa partner concentration 90 nM)
Procedure, shortened: as §1

[7] = tested on: PXR homodimer (NR concentration 270 nM)
Procedure, shortened: as §1

[8] = tested on: RARa:RXR (NR concentration 270 nM, RXRa partner concentration 90 nM)
Procedure, shortened: as §1

[9] = tested on: RARa homodimer (NR concentration 270 nM)
Procedure, shortened: as §1

[10] = tested on: RARb:RXRa (NR concentration 270 nM, RXRa partner concentration 90 nM)
Procedure, shortened: as §1

[11] = tested on: RARb homodimer (NR concentration 270 nM)
Procedure, shortened: as §1

[12] = tested on: RARg:RXRa (NR concentration 270 nM, RXRa partner concentration 90 nM)
Procedure, shortened: as §1

[13] = tested on: RARg homodimer (NR concentration 270 nM)
Procedure, shortened: as §1

[14] = tested on: RXRa DBDmut IVT, anti-RXR (DBD mutation: RXRa K156A/R161A, NR concentration 90 nM)
Procedure, shortened: as §1

[15] = tested on: RXRa homodimer (NR concentration 180 nM)
Procedure, shortened: as §1

[16] = tested on: THRa:RXRa (NR concentration 90 nM, RXRa partner concentration 90 nM)
Procedure, shortened: as §1

[17] = tested on: THRa homodimer (NR concentration 90 nM)
Procedure, shortened: as §1

[18] = tested on: VDR:RXRa (NR concentration 270 nM, RXRa partner concentration 90 nM)
Procedure, shortened: as §1

[19] = tested on: VDR homodimer (NR concentration 270 nM)
Procedure, shortened: as §1

Sequence	PBM binding z-score [1]	PBM binding z-score [2]	PBM binding z-score [3]	PBM binding z-score [4]	PBM binding z-score [5]	PBM binding z-score [6]	PBM binding z-score [7]	PBM binding z-score [8]	PBM binding z-score [9]	PBM binding z-score [10]	PBM binding z-score [11]	PBM binding z-score [12]	PBM binding z-score [13]	PBM binding z-score [14]	PBM binding z-score [15]	PBM binding z-score [16]	PBM binding z-score [17]	PBM binding z-score [18]	PBM binding z-score [19]
AGAATGAGGTTAACAAAGATCAGGGAAACGCTTG	3.76	3.12	0.964	0.512	0.76	1.72	0.159	2.07	1.01	2.01	0.892	2.1	1.73	1.27	2.69	2.57	0.682	1.71	0.0806
CCTACTGGGCCATTCAGAGGTCACTGATCATATG	4.42	4.67	0.462	0.235	1.87	3.96	0.772	4.08	0.335	3.37	4.51	4.5	3.57	0.354	3.71	3.48	1.72	3.58	1.85
CGAACTAGGTCCTTGACAGGACAGTGAATAGTAA	3.56	2.67	-0.17	0.14	-0.238	-0.527	-0.0323	-0.228	-0.233	-0.0437	-0.115	0.0551	-0.0699	0.0443	-0.00915	0.388	-0.275	-0.351	-0.117
AGAGTGAGGTTACCAAAGATCAGGGAAACGCTTG	1.07	1.49	-0.228	-0.0667	0.744	1.7	0.558	1.97	0.667	2.48	1.61	2.25	1.78	0.473	2.81	2.84	1.16	1.64	0.671
AGTCAAAGTTCAGGACGAGGTAATGTAAAGCACG	-0.319	1.45	-0.174	0.146	1.53	3.18	1.4	2.5	0.661	4.23	3.05	4.89	4.72	3.05	3.37	3.5	1.44	3.07	2.1
ATGGAAAGGTCGTGAGGTGAGTATACAGAAAGGC	0.309	2.67	0.977	1.59	2.23	3.42	1.13	4.64	1.17	4.41	3.62	4.95	4.67	1.52	5.97	3.82	2.1	4	1.72
TTTAGTTGGTCAAAGGTCACACACTCGAAATGCG	4.19	7	2.09	2.08	5.45	6.21	1.61	7.55	3.28	5.17	5.1	7.25	6.17	1.17	8.07	4.04	2.03	5.36	2.6
CCTTACAGGTCACGAGGTTATAGCACGACGAGCG	5.46	6.09	1.32	1.39	3.54	4.58	0.719	5.38	1.27	5.31	4.51	6.3	6.12	2.77	6.64	3.98	1.85	5.04	2.48
GCTGCTAGGTCAACTGATGGTCAGCTAGAGCTCG	4.87	3.91	-0.00234	0.522	0.71	1.55	-0.557	2.21	0.274	4.28	3.68	5.23	5.53	1.73	2.87	3.1	1.07	1.5	0.0219
ACTCGGAGGACAAAGGTGAGAGCTACGCCAGTGA	0.595	2.19	-0.781	-0.86	0.6	0.477	-0.385	1.24	-0.258	2.37	1.79	2.63	1.82	0.453	1.5	1.68	0.221	0.122	0.0446
ACTAGCAGGCCAAAGGTCACTCAAGATTAGTCCG	2.74	5.44	-0.0674	0.109	1.96	5.11	0.886	5.72	0.747	4.81	4.87	6.14	5.41	0.861	6.31	3.6	0.91	–	1.58
ACTTACGGGTCAAGGAGGTTATAGCACGCGTATA	2.9	3.94	1.06	0.844	2.7	4.24	1.47	4.99	1.24	4.09	3.46	5.23	4.78	2.07	5.73	3.33	0.489	6.7	2.26
ACTCGGAGGATAAAGGTCAGAGCTACGCCAGTGA	0.595	3.02	-0.0489	0.296	4.61	3.25	0.221	4.24	2.08	4.01	3.89	4.72	4.44	0.655	4.43	2.69	0.203	–	0.801
CCTTACGGTTCACTGACAGGTTATAGCATTTGGA	0.62	0.00685	0.829	0.643	1.64	2.14	0.911	2.41	1.71	1.16	1.26	3.49	0.922	3.31	2.05	1.53	0.708	2.6	2.95
AATACAGGGTCACTAGGTCAGAGTAGGTACGAAT	5.74	6.99	2.72	2.61	4.65	4.34	1.23	5.62	1.85	4.67	4.58	6.39	6.22	2.99	6.66	3.92	2.23	–	3.55
CGTCCAAGGTCAGCAGGTGAGTGAAAGCGACGTG	2.8	3	-0.33	-0.746	3.15	2.41	0.206	3.32	0.593	4.87	3.84	5.23	6.27	2.47	3.87	3.28	1.95	2.67	0.692
AGAATGAGGTTAGCAAAGATCAGGGAAACGCTTG	2.18	1.55	0.688	0.613	-0.323	0.442	-0.147	0.623	0.53	1.46	0.446	0.938	0.899	0.105	1.23	1.8	0.173	0.322	-0.135
CCTAGCCGGCCAATCTGGGTCACTCAAGGCTTGA	3.39	4.68	-0.873	-0.666	0.858	1.03	-0.396	2.24	-0.278	1.4	2.25	1.14	1.24	-0.259	0.623	3.15	0.859	–	0.329
TCTGCTAGGTCAACGATGGTCAGCGAATCTGCTA	4.02	4.01	0.33	-0.3	0.458	1.44	-0.999	2.26	-0.808	4.11	3.42	4.03	4.75	0.927	2.57	3.15	0.707	–	-0.22
CCTTACGGGTCAGGAGGTTATAGCACGACGAGCG	1.26	2.77	0.0175	-0.373	1.97	2.86	0.19	4.14	0.79	3.63	3.15	4.9	4.22	-0.195	4.96	2.37	0.0139	–	0.418
GCTTACGGGTCAAAGGTTATAACATGAATAGAAT	4.69	5.8	1.74	2.86	3.61	6.24	0.489	8.14	0.937	4.53	3.48	6.91	4.77	2.43	9.77	4.13	0.296	–	1.8
GTACCAAGGTGAATAGGTCGTTGATGAGTAGGCG	1.99	2.78	0.41	0.294	1.84	0.719	-0.224	1.72	0.00144	1.94	1.89	2.73	1.44	0.0133	1.92	1.79	0.526	–	0.496
CCTACTGGGCCATTGAGAGGTCATTGATCATATG	4.21	3.95	-0.492	0.0836	2.14	4.37	2.03	4.26	0.245	2.82	3.78	4	2.63	0.642	3.13	3.06	1.26	3.81	3.78
CAAACTAGGCCAAGGTCAAAGTCGGTTTGTGCCA	6.88	6.61	0.98	0.266	1.87	4.28	1.2	3.97	0.776	4.07	3.85	4.2	4.17	2.06	3.91	3.77	2.36	4.19	3.23
AGTCAAAGTTCAGCACGAGGTAACGTAAAGCACG	-0.116	2.28	0.538	0.124	1.92	3.35	1.01	3.13	1.12	4.66	3.59	5.19	5.78	3.52	3.51	3.78	1.13	–	2.3
TTACCAAGGTGAACTGAGGTCGTTGATCCAACTC	2.89	3.47	0.972	0.996	1.32	6.12	1.94	3.7	-0.75	2.43	2.38	2.52	1.54	1.71	2.63	4.93	3.07	5.77	3.63
CGTCAAAGTTCATGGTAACGTAACAGAAAGCAGC	0.9	2.06	1.17	1.03	3.91	4.52	2.84	3.68	1.6	5	4.04	5.3	5.92	4.79	4.53	1.98	-0.212	–	4.64
CTCGAAAGGTCGTGGTCAGGTGAGTATACCAAAC	0.883	2.33	-0.0163	0.484	2.21	3.61	0.127	4.47	0.777	4.04	3.25	5.58	4.34	1.88	5.4	4.01	0.825	–	1.13
CGTCCAAGGTCAGCAGGTCAGAGAAAGCGACGTG	3.52	3.72	0.0227	-0.591	6.44	4.02	0.651	5.74	2.67	5.39	4.32	6.59	6.67	2.55	5.72	3.92	2.42	–	1.83
CCTACTGGGCAAAAAAGGTCATTGATGCCGATAA	0.468	1.62	-0.0172	-0.686	2.27	4.27	1.28	4.86	0.909	3.81	4.17	4.03	4.11	0.33	4.81	3.57	0.0156	–	2.05
